From PubChem BioAssay (NCI)
Compounds without any hit were thinned out: in the full panel of roughly 79,000, 15% have a hit. Calls of active or inactive are those of the source. Cut-off read from the data, not from the text of the source: active = growth inhibition above about 70%; inactive = the rest.

Assays:
[1] = NCI Yeast Anticancer Drug Screen. Data for the mlh1 strain (AID 171);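 note: 0% = growth of vehicle-treated control cultures of the same strain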; conditions: S. cerevisiae mlh1 strain growth inhibition, stronger effect = higher value
How it was run: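 Measured: yeast growth. Reference: vehicle-treated controls. Organism: strain with a defined alteration affecting DNA damage repair or cell cycle control, treated with compound.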

[2] = NCI Yeast Anticancer Drug Screen. Data for the sgs1 strain (AID 173);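 note: 0% = growth of vehicle-only control cultures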; conditions: S. cerevisiae sgs1 mutant, stronger effect = higher value
How it was run: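 Each compound was added to cultures of the altered yeast strain. Growth was recorded, and inhibition was derived by comparison with vehicle controls.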

[3] = NCI Yeast Anticancer Drug Screen. Data for the mlh1 rad18 strain (AID 175); conditions: S. cerevisiae mlh1 rad18 strain growth inhibition, stronger effect = higher value
How it was run: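 Genetically defined yeast (DNA repair-deficient) exposed to compounds; growth inhibition determined relative to vehicle.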

[4] = NCI Yeast Anticancer Drug Screen. Data for the rad18 strain (AID 177); conditions: S. cerevisiae rad18 mutant growth inhibition, stronger effect = higher value
How it was run: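 Vehicle-treated cultures served as the baseline for scoring compound-induced growth inhibition in DNA-repair-mutant yeast.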

[5] = NCI Yeast Anticancer Drug Screen. Data for the rad52 strain (AID 147);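 note: 0% = growth of vehicle-treated control cultures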; conditions: S. cerevisiae rad52 mutant growth inhibition, stronger effect = higher value
How it was run: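 The repair-mutant yeast strain was incubated with compounds, then growth was read and inhibition derived relative to vehicle.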

[6] = NCI Yeast Anticancer Drug Screen. Data for the wt1 strain (AID 149);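 note: 0% = growth of vehicle-treated wt1 cultures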; conditions: S. cerevisiae wt1 strain (SPY 50644) growth inhibition, stronger effect = higher value
How it was run: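 Using yeast strain wt1, compound-induced growth inhibition was determined against vehicle-treated cultures.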

[7] = NCI Yeast Anticancer Drug Screen. Data for the rad50EPP+ strain (AID 151);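 note: 0% = growth of vehicle-treated control cultures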; conditions: S. cerevisiae rad50 mutant strain, stronger effect = higher value
How it was run: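 Vehicle-normalised growth inhibition; rad50EPP+ yeast strain, altered in DNA damage repair, compound-treated.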

[8] = NCI Yeast Anticancer Drug Screen. Data for the mgt1 strain (AID 153); conditions: S. cerevisiae mgt1 mutant growth inhibition, stronger effect = higher value
How it was run: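 Vehicle-normalized growth inhibition is determined in mgt1 yeast, a strain selected for a defined alteration in DNA repair or cell cycle control.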

[9] = NCI Yeast Anticancer Drug Screen. Data for the rad50 strain (AID 155);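 note: 0% = growth of vehicle-only cultures of the same strain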; conditions: S. cerevisiae rad50 strain growth inhibition, stronger effect = higher value
How it was run: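 Relative growth inhibition (compound vs vehicle) was measured in yeast with a defined repair-gene alteration.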

[10] = NCI Yeast Anticancer Drug Screen. Data for the mec2-1 strain (AID 157); conditions: S. cerevisiae mec2-1 strain, stronger effect = higher value
How it was run: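 Mutant yeast (mec2-1) grown with compound; growth inhibition relative to vehicle control reported.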

[11] = NCI Yeast Anticancer Drug Screen. Data for the sgs1 mgt1 strain (AID 161);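 note: 0% = growth of cultures given vehicle only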; conditions: S. cerevisiae sgs1 mgt1 strain, stronger effect = higher value
How it was run: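 Growth of a repair-deficient yeast mutant was monitored after compound treatment and expressed as inhibition relative to vehicle-treated cultures.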

[12] = NCI Yeast Anticancer Drug Screen. Data for the CLN2oe strain (AID 163);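 note: 0% = growth of vehicle-only control cultures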; conditions: S. cerevisiae CLN2oe strain, stronger effect = higher value
How it was run: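 Compounds are applied to yeast harbouring a defined cell-cycle control change; reduced growth compared with vehicle-treated controls gives the value.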

[13] = NCI Yeast Anticancer Drug Screen. Data for the cln2 rad14 strain (AID 165);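 note: 0% = growth equal to vehicle treated cultures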; conditions: S. cerevisiae cln2 rad14 strain, stronger effect = higher value
How it was run: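 Readout is yeast growth inhibition versus vehicle-treated controls, using a strain with cln2 and rad14 alterations exposed to compound.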

[14] = NCI Yeast Anticancer Drug Screen. Data for the bub3 strain (AID 167); conditions: S. cerevisiae bub3 mutant strain, stronger effect = higher value
How it was run: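 Screening used yeast with an engineered genetic alteration affecting cell cycle control. Compound-exposed cultures were compared with vehicle cultures, and reduced growth was taken as inhibition.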

[15] = NCI Yeast Anticancer Drug Screen. Data for the wt2 strain (AID 169);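 note: 0% = growth of vehicle-treated yeast cultures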; conditions: S. cerevisiae wt2 strain growth inhibition, stronger effect = higher value
How it was run: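 Against vehicle-treated controls, the growth of yeast exposed to each compound was compared, and the inhibition was recorded.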

[16] = NCI Yeast Anticancer Drug Screen. Data for the rad14 strain (AID 159);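 note: 0% = growth of vehicle-treated control cultures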; conditions: S. cerevisiae rad14 strain growth inhibition, stronger effect = higher value
How it was run: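 Screen for anticancer potential: a yeast strain altered in DNA damage repair is grown with compound, and reduced growth is quantified against vehicle controls.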

[17] = at 5.0 µM (retest, dose inferred, filed as 0.5)
[18] = at 50.0 µM (retest, dose inferred, filed as 5.0)

Measured: growth inhibition

C/C(=N\OCC(O)CNCCSCc1ccccc1)c1ccccc1Cl (stereo unspecified)
inactive: [2]; at 1.2 µM 8% | [2]; at 3.7 µM 17% | [2]; at 11.0 µM 41% | [2]; at 33.0 µM 69% | [3]; [17] 21% | [3]; [18] 41% | [4]; at 1.2 µM 12% | [4]; at 3.7 µM 32% | [4]; at 11.0 µM 55%
active: [1]; at 33.0 µM 71% | [1]; at 100.0 µM 99% | [2]; at 100.0 µM 97% | [3]; at 50.0 µM 95.3% | [4]; at 33.0 µM 80% | [4]; at 100.0 µM 97%

Cn1c(-c2ccc(/C=N\N3CCN(/N=C/c4ccc(-c5c[n+]6ccsc6n5C)cc4)CC3)cc2)c[n+]2ccsc12
active: [5]; at 100.0 µM 75% | [6]; at 100.0 µM 71% | [7]; at 100.0 µM 78% | [9]; at 100.0 µM 76% | [10]; at 100.0 µM 82% | [12]; at 100.0 µM 76% | [13]; at 50.0 µM 70.5% | [14]; at 100.0 µM 78% | [15]; at 100.0 µM 90% | [1]; at 100.0 µM 74% | [2]; at 100.0 µM 88% | [3]; [18] 73% | [4]; at 100.0 µM 89%
inactive: [5]; at 1.2 µM 14% | [5]; at 3.7 µM 19% | [5]; at 11.0 µM 20% | [5]; at 33.0 µM 16% | [6]; at 1.2 µM 5% | [6]; at 3.7 µM 18% | [6]; at 11.0 µM 14% | [6]; at 33.0 µM 17% | [7]; at 1.2 µM 30% | [7]; at 3.7 µM 51% | [7]; at 11.0 µM 49% | [7]; at 33.0 µM 59% | [8]; at 1.2 µM 17% | [8]; at 3.7 µM 27% | [8]; at 11.0 µM 25% | [8]; at 33.0 µM 25% | [8]; at 100.0 µM 69% | [9]; at 1.2 µM 21% | [9]; at 3.7 µM 33% | [9]; [17] 12% | [9]; at 11.0 µM 21% | [9]; at 33.0 µM 11% | [9]; [18] 29% | [9]; at 50.0 µM 18% | [10]; at 1.2 µM 50% | [10]; at 3.7 µM 51% | [10]; [17] 14% | [10]; at 11.0 µM 57% | [10]; at 33.0 µM 41% | [10]; [18] 53% | [10]; at 50.0 µM 30.4% | [11]; [17] 18% | [11]; [18] 58% | [11]; at 50.0 µM 25.1% | [12]; at 1.2 µM 40% | [12]; at 3.7 µM 48% | [12]; at 11.0 µM 49% | [12]; at 33.0 µM 52% | [13]; [17] 18% | [13]; [18] 18% | [14]; at 1.2 µM 17% | [14]; at 3.7 µM 26% | [14]; [17] 17% | [14]; at 11.0 µM 25% | [14]; at 33.0 µM 40% | [14]; [18] 35% | [14]; at 50.0 µM 16.4% | [15]; at 1.2 µM -43% | [15]; at 3.7 µM -40% | [15]; at 11.0 µM -31% | [15]; at 33.0 µM 0% | [1]; at 1.2 µM 33% | [1]; at 3.7 µM 32% | [1]; at 11.0 µM 19% | [1]; at 33.0 µM 47% | [2]; at 1.2 µM 29% | [2]; at 3.7 µM 32% | [2]; at 11.0 µM 32% | [2]; at 33.0 µM 46% | [3]; [17] 34% | [3]; at 50.0 µM -10.8% | [4]; at 1.2 µM 19% | [4]; at 3.7 µM 34% | [4]; at 11.0 µM 24% | [4]; at 33.0 µM 62%

COc1ccc(C(C)c2cc3c(cc2OCC(C)=O)OCO3)cc1 (stereo unspecified)
inactive: [5]; at 1.2 µM -3% | [5]; at 3.7 µM 0% | [5]; at 11.0 µM 1% | [5]; at 33.0 µM -1% | [6]; at 1.2 µM -2% | [6]; at 3.7 µM -3% | [6]; at 11.0 µM -5% | [6]; at 33.0 µM -8% | [6]; at 100.0 µM 49% | [7]; at 1.2 µM -3% | [7]; at 3.7 µM 1% | [7]; at 11.0 µM 3% | [7]; at 33.0 µM 12% | [7]; at 100.0 µM 11% | [9]; at 1.2 µM 2% | [9]; at 3.7 µM 45% | [9]; [17] 1% | [9]; at 11.0 µM 26% | [9]; at 33.0 µM 9% | [9]; [18] 14% | [9]; at 50.0 µM -11.3% | [10]; at 1.2 µM -3% | [10]; at 3.7 µM -1% | [10]; [17] -5% | [10]; at 11.0 µM 0% | [10]; at 33.0 µM -4% | [10]; [18] 7% | [10]; at 50.0 µM -15.1% | [16]; at 1.2 µM -2% | [16]; at 3.7 µM -3% | [16]; at 11.0 µM -3% | [16]; at 33.0 µM 1% | [16]; at 100.0 µM 38% | [11]; [17] -4% | [11]; [18] 35% | [11]; at 50.0 µM 9.55% | [12]; at 1.2 µM -4% | [12]; at 3.7 µM -3% | [12]; at 11.0 µM -2% | [12]; at 33.0 µM -10% | [13]; [17] -6% | [13]; [18] 9% | [13]; at 50.0 µM -48.7% | [14]; at 1.2 µM 2% | [14]; at 3.7 µM 8% | [14]; [17] 5% | [14]; at 11.0 µM 17% | [14]; at 33.0 µM 40% | [14]; [18] 66% | [14]; at 50.0 µM -26.4% | [15]; at 1.2 µM -3% | [15]; at 3.7 µM 4% | [15]; at 11.0 µM -5% | [15]; at 33.0 µM -6% | [1]; at 1.2 µM -3% | [1]; at 3.7 µM -4% | [1]; at 11.0 µM -4% | [1]; at 33.0 µM -3% | [3]; [17] -5% | [3]; [18] 45% | [3]; at 50.0 µM 11.4% | [4]; at 1.2 µM -2% | [4]; at 3.7 µM 2% | [4]; at 11.0 µM 6% | [4]; at 33.0 µM 11%
active: [5]; at 100.0 µM 73% | [9]; at 100.0 µM 84% | [10]; at 100.0 µM 73% | [12]; at 100.0 µM 76% | [14]; at 100.0 µM 86% | [15]; at 100.0 µM 75% | [1]; at 100.0 µM 76% | [4]; at 100.0 µM 84%
